± gives the uncertainty stated by the source.
system: FLX1; experiment: cell viability z-score within plate (CellTiter-Glo), mean of 3 biological replicates; higher = higher viability relative to plate (less growth inhibition); conditions: 2 µM; time (hr): 120
Procedure: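 FLX1 fibrolamellar carcinoma cells (DNAJB1-PRKACA fusion), 600 cells/well in 384-well plates, treated with a Selleck kinase inhibitor library (L1200) at 2 uM for 5 days (120 hr); viability by CellTiter-Glo. A z-score was computed within each plate and averaged over three biological replicates.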

`CCn1c(N)c(C(=O)NC)c(=O)c2ccc(C#CC(C)(O)COC)nc21` (stereo not drawn) and `Cc1cnc(Nc2ccc(OCCN3CCCC3)cc2)nc1Nc1cccc(S(=O)(=O)NC(C)(C)C)c1` are within error of each other in “cell viability z-score within plate” value: -1.49 ± 1.7 for the first, -0.235 ± 0.43 for the second.

`NC1(Cc2ccc(Cl)cc2)CCN(c2ncnc3[nH]ccc23)CC1` and `Cc1cc(N2CCOCC2)cc2[nH]c(-c3c(NC[C@@H](O)c4cccc(Cl)c4)cc[nH]c3=O)nc12` are within error of each other in “cell viability z-score within plate” value: -0.404 ± 1.4 for the first, -0.387 ± 0.41 for the second.

Going from `FC(F)(F)c1ccc(/C=C/c2nc(COc3ccc(CCCCn4ccnn4)cc3)co2)cc1` [Mubritinib (TAK 165)] to `O=C(Cc1ccc(-c2ccc(OCCN3CCOCC3)cc2)cn1)NCc1ccccc1`, the “cell viability z-score within plate” value rises from -0.952 ± 0.95 to 0.711 ± 0.45.

`OCCn1cc(-c2cnc3nnn(Cc4ccc5ncccc5c4)c3n2)cn1` and `CC1(C)CNc2cc(NC(=O)c3cccnc3NCc3ccncc3)ccc21` [Motesanib Diphosphate (AMG-706)] are within error of each other in “cell viability z-score within plate” value: 0.158 ± 1.6 for the first, 0.0691 ± 0.21 for the second.

`C[C@H]1[C@H](C)CC[C@]2(C(=O)O)CC[C@]3(C)C(=CC[C@@H]4[C@@]5(C)C[C@@H](O)[C@H](O)[C@@](C)(CO)[C@@H]5CC[C@]43C)[C@H]12` [Asiatic Acid] and `CC(C)c1cnn2c(NCc3ccccc3)cc(NCCCCCCN)nc12` are within error of each other in “cell viability z-score within plate” value: 0.124 ± 0.46 for the first, 0.577 ± 0.3 for the second.

Compared with `O=c1c(-c2ccc(O)cc2)coc2cc(O)cc(O)c12` [Genistein], `O=c1ncn2nc(Sc3ccc(F)cc3F)ccc2c1-c1c(Cl)cccc1Cl` is lower in “cell viability z-score within plate” value: -0.148 ± 0.52 for the first, -3.62 ± 2.1 for the second.

In the case of `CC[C@H](Nc1ncnc2[nH]cnc12)c1nc2cccc(F)c2c(=O)n1-c1ccccc1` [Idelalisib (CAL-101, GS-1101)], the “cell viability z-score within plate” value is reported as 0.166 ± 0.22.

Reference: the supplement of paper PMC9925115
